SARS PLP yeast = qHTS of Yeast-based Assay for SARS-CoV PLP. Potency, µM (titrated, usually from 32.9 µM), actives largely listed as activators. actives 0.19% (n = 330,000). S. cerevisiae expressing SARS-CoV PLpro, growth rescue; calls by dose curve; further: nearly all actives have a fitted effect of over 55% in size
HCV inhibitor = qHTS Assay for Inhibitors of Hepatitis C Virus (HCV); actives 3.4% (n = 340,000); Huh7.5.1 HCVcc-Cre infection, luciferase reporter, 44 h; AID 651820, 2012; Potency, µM (top dose mostly 41.8 µM), actives largely listed as inhibitors
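Infectious HCVcc-Cre (~0.5 moi) was added to cells just after compound, with cells seeded 4 h earlier at 1,000 per well. Luciferase activity after 44 h culture reported infection; substrate was incubated 15 min at room temperature before reading.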
Sm TGR inh = qHTS Assay for the Inhibitors of Schistosoma Mansoni Peroxiredoxins; Schistosoma mansoni thioredoxin glutathione reductase (TGR), Q962Y6; purified TGR, DTNB reduction, TNB absorbance 405 nm; Potency, µM (top dose mostly 114 µM), usual class: inhibitors; actives 3% (n = 360,000); further: nearly all actives have a fitted effect of over 60% in size
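TGR 20 nM + NADPH 100 uM (dispensed conc.), cpd preinc 15 min RT; start with NADPH (500 uM addition) then DTNB (15 mM addition). Kinetic TNB absorbance, 405 nm filter. Four-parameter Hill fit across titration.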
HCMV antiviral = qHTS Assay for inhibitors of the human cytomegalovirus (HCMV); activity change, negative = inhibition, % at 57.5 µM; actives 4.5% (n = 410,000); HFF cells, HCMV-luciferase reporter, 72 h; hits give low values; in the data active means activity change below about -60%; inconclusive means no clear call, values can overlap the other calls; inactive means above about -39%
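Steps: HFFs plated, 16 h 37C; compounds added; HCMV-luciferase added to MOI 1 PFU/cell; 72 h 37C; OneGlo reagent, 5 min room temperature; luminescence read, normalized to controls.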
Pf growth 96h = Primary qHTS for delayed death inhibitors of the malarial parasite plastid, 96 hour incubation | P. falciparum luciferase reporter growth, 96 h | Potency, µM (doses to about 28.7 µM), hits mostly inhibitors | actives 6.9% (n = 320,000) | AID 504834, 2011
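P. falciparum expressing integrated firefly luciferase, in erythrocytes at 2% hematocrit, 0.05% parasitemia, incubated with compounds 96 h at 37 C, 5% CO2. Growth inhibition read as loss of luminescence; two-generation exposure targets delayed-death apicoplast inhibitors.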
Pf growth 48h = Primary qHTS for delayed death inhibitors of the malarial parasite plastid, 48 hour incubation; AID 504832, 2011; P. falciparum luciferase growth in erythrocytes, 48 h; actives 5.9% (n = 310,000); Potency, µM (doses to about 28.7 µM), hits mostly inhibitors
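Cell-based growth assay: transgenic P. falciparum expressing firefly luciferase, cultured in red cells within RPMI 1640 containing 0.5% w/v Albumax, 24 mM bicarbonate and gentamycin. A drop in luciferase activity indicates inhibition.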
A number is an active result; – = inactive; ? = inconclusive; · = no result given; [ ] = remark or other dose. In the library only some 15% were active in any assay of this set; here they are far more common. Unless noted, the call rests on the fitted dose curve; in most records, active means well fitted curve in the direction sought with a large enough effect; inconclusive means small, poorly fitted or top-dose-only effect, or another doubt; inactive means no such curve, though single readings can be large; an effect the other way counts as inactive or inconclusive.

SMILES | SARS PLP yeast | HCV inhibitor | Sm TGR inh | HCMV antiviral | Pf growth 96h | Pf growth 48h
COc1ccccc1N1CCN(C(=O)c2c(C)noc2C)CC1 | – | – | – | – | – | –
COc1ccc(CNC(=O)CCc2c(C)c3cc4c(C)c(C)oc4cc3oc2=O)cc1OC | · | · | – | – | · | ·
O=C(C[n+]1cc(Br)cc(Br)c1)c1ccccc1 | – | – | 11µM | – | 0.17µM | –
O=C(NCc1ccco1)/C(=C\c1cccs1)NC(=O)c1ccccc1 | – | – | – | – | – | –
O=C(Nc1ccc(F)cc1)N1CCC(c2nc3c(nnn3Cc3ccccc3Cl)c(=O)[nH]2)CC1 | – | – | – | – | – | ?
Cc1c(N=Cc2c(O)n(CCc3ccc(F)cc3)c(=O)[nH]c2=O)c(=O)n(-c2ccccc2)n1C | – | – | – | -71 | 10µM | –
CSc1nc(N)c2c3c(sc2n1)CN(C)CC3 | – | ? | – | – | 4.7µM | ·
Cc1ccc(NC(=O)c2c(C)nc3sc(C(=O)NC4CCCC4)c(N)c3c2-c2ccco2)c(C)c1 | – | ? | – | – | – | –
Cn1c(NCCN2CCCC2)nc2cc(-c3ccsc3)sc2c1=O | · | · | · | – | · | ·
COc1ccc(/C=N/NC(=S)Nc2ccccc2[N+](=O)[O-])cc1O | ? | ? | – | -65.9 | – | –
COC(=O)c1ccccc1S(=O)(=O)N(Cc1cc2cc3c(cc2[nH]c1=O)OCO3)C1CCCCC1 | – | – | – | · | – | 8.3µM
CCOc1ccc(CSc2nc(C)cc(COC)c2C#N)cc1OCC | – | ? | – | – | – | 13.1µM
COc1ccc(N(CC(=O)NCCSc2ccccn2)S(=O)(=O)c2ccccc2)c(OC)c1 | – | – | – | – | – | –
O=c1ncn(-c2ccccc2C(F)(F)F)c2ncccc12 | – | – | – | – | – | –
Cc1ccc(-c2nc(Nc3ccc(N4CCOCC4)cc3)c3ccccc3n2)cc1 | – | ? | – | – | ? | 13.1µM
CCn1c2ccccc2c2cc(/C=N/n3c(C)nnc3C)ccc21 | – | 3.55µM | – | – | · | –
COc1ccc(-c2noc(CCCC(=O)NCc3ccco3)n2)cc1OC | – | – | 40µM | – | – | –
COCCNC(=O)c1c(C)oc2nc(C)nc(N3CCOCC3)c12 | · | · | – | – | · | ·
Nc1nc(Nc2ccccc2)nc(NCc2ccccc2)c1[N+](=O)[O-] | – | ? | – | -75 | ? | ?
O=C(COc1ccc(Cl)cc1Cl)N/N=C1\CCCc2ccccc21 | – | ? | – | – | – | –
COc1ccccc1C(C)NCC(=O)NC(=O)NCc1ccco1 (stereo unspecified) | · | – | – | – | – | –
O=C1c2cccc3c(Nc4ccccc4Cl)c([N+](=O)[O-])cc(c23)C(=O)N1CCO | – | – | – | – | 1µM | ?
CN1C(=O)N(C)C(=O)C2(Cc3cc(N)ccc3N3CCN(c4ccccc4F)CC32)C1=O (stereo unspecified) | – | · | ? | – | · | ·
COc1ccc(C(=O)c2c3ccccc3[n+]([O-])n2CCC(N)=O)cc1 | – | – | – | – | – | ?
O=C(CSc1nc2cc3ccccc3cc2[nH]1)Nc1cccc(C(F)(F)F)c1 | · | · | – | – | · | ·
SMILES | SARS PLP yeast | HCV inhibitor | Sm TGR inh | HCMV antiviral | Pf growth 96h | Pf growth 48h
Nc1c(C(=O)NCCN2CCOCC2)c2nc3ccccc3nc2n1-c1ccccc1 | – | ? | – | -69 | · | 9.3µM
Cc1ccc(NS(=O)(=O)c2cccc(C(=O)NCC(c3ccco3)N3CCCC3)c2)cc1 (stereo unspecified) | – | ? | – | – | ? | 13µM
CC(=O)/C=C\c1cn(-c2ncc(C(F)(F)F)cc2Cl)c2ccccc12 | – | ? | – | – | 10µM | ?
Cc1cccc(CS(=O)(=O)CC2Nc3ccc(C(=O)NCc4ccccc4Cl)cc3NC2=O)c1 (stereo unspecified) | · | · | – | – | · | ·
COc1ccc(NC(=S)NCc2ccc(F)cc2)cc1 | – | – | ? | -64 | – | –
O=C(NCCc1ccc(F)cc1)c1ccc2c(=O)n3c(nc2c1)CCC3 | – | – | – | – | – | –
C=CCNCC(=O)Nc1sc2c(c1C(=O)Nc1ccc(OC)cc1OC)CCC2 | – | 10µM | · | – | – | 12µM
O=C(Nc1cccnc1)c1cc(-c2cccs2)on1 | – | · | – | – | 10µM | –
CC(C)(C)NC(=O)NC12CC3CC(CC(C3)C1)C2 | – | – | – | – | – | –
CN(C(=O)/C=C/c1ccc2c(c1)OCO2)c1ccccc1 | – | – | – | – | ? | –
COc1ccc2c(c1)C1(Nc3ccccc3-c3nc4ccccc4n31)C(=O)N2C (stereo unspecified) | – | – | – | – | – | 6.6µM
O=C(COc1ccc(F)cc1)N1CCCCCCC1 | – | – | – | – | ? | –
c1ccc(CC2CCN(C(c3cccs3)c3nnnn3C3CCCC3)CC2)cc1 (stereo unspecified) | – | ? | – | · | · | 1.85µM
C=Cc1c(C)c2cc3nc(cc4[nH]c(cc5nc(cc1[nH]2)C(C)=C5CCC(=O)O)c(CCC(=O)OC)c4C)[C@@]1(C)C3=CC=C(C(=O)OC)[C@H]1C(=O)OC (tested in a mixture with another compound) | · | · | · | · | 3.4µM | 3.8µM
CC(=O)Nc1ccc(SCC(=O)c2cc(C)n(-c3ccccc3)c2C)cc1 | – | – | – | -60 | – | –
COc1cc(C2NC(=O)N(C)C3=C2C(=O)N(c2cccc(Cl)c2)C3)ccc1O (stereo unspecified) | · | · | – | – | · | ·
Cc1ccccc1NC(=O)c1sc2nc3c(c(-c4ccco4)c2c1N)CCC3 | – | 4µM | – | – | ? | ?
CCCCNCCS(=O)(=O)NCc1ccc(OC)cc1 | · | – | · | – | · | ·
CCOc1ccc(C(=O)NCC(=O)OCc2c(F)cccc2Cl)cc1 | – | – | – | -67 | – | –
COCCN(C(=O)CSCc1ccccc1)c1c(N)n(Cc2ccccc2)c(=O)[nH]c1=O | – | – | – | – | – | –
O=C(NCc1ccccc1)c1cc(C2COCCN2S(=O)(=O)c2ccccc2)on1 (stereo unspecified) | · | · | · | – | · | ·

Screens: PubChem BioAssay, National Center for Advancing Translational Sciences (NCATS)
